For test [1], the target named is T1, Muscle, skeletal receptor tyrosine-protein kinase (Homo sapiens) (UniProt O15146).
T1 sequence (whole entry): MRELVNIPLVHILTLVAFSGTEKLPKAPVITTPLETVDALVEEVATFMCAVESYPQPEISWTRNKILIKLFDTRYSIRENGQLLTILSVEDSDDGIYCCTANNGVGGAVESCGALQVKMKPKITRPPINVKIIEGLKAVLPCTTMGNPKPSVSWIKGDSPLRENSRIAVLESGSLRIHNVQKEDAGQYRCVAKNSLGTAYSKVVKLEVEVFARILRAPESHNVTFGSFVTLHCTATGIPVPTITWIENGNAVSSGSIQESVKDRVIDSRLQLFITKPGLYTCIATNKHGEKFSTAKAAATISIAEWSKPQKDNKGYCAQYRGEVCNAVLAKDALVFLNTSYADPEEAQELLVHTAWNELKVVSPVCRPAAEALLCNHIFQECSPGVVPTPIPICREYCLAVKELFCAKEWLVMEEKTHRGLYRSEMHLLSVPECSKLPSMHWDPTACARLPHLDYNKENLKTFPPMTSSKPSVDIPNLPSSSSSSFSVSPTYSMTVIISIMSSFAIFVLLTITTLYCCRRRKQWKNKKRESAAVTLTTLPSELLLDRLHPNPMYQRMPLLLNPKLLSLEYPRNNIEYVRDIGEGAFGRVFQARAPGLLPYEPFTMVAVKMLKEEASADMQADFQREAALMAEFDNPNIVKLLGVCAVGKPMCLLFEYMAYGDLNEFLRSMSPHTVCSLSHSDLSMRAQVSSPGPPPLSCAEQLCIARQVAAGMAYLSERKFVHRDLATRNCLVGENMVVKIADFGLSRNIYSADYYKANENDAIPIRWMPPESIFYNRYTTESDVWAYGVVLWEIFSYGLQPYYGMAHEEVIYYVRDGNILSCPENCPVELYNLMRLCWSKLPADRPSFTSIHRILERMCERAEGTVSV
To be noted: at 1 µM.

Test [2] deals with T1, Muscle, skeletal receptor tyrosine-protein kinase (Homo sapiens). The conditions noted are these: at 10 µM.
For test [3], the target named is T2, Serine/threonine-protein kinase Nek11 (Homo sapiens) (UniProt Q8NG66).
T2 sequence (whole entry): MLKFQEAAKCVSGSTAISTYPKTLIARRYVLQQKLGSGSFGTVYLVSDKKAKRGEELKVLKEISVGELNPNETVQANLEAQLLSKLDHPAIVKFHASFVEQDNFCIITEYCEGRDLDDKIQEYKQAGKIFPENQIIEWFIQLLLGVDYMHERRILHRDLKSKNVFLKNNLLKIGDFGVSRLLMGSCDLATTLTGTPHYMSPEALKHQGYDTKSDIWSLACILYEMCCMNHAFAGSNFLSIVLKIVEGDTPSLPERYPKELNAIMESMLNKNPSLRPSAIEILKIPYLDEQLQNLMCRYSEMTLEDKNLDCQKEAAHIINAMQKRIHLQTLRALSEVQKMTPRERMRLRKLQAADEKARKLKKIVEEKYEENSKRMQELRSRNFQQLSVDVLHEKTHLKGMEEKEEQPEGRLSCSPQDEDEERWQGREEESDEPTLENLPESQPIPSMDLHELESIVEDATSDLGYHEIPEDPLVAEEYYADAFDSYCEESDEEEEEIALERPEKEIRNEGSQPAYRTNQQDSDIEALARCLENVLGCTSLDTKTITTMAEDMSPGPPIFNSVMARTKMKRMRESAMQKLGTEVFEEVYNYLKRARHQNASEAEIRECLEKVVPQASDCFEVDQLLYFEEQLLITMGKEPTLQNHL
To be noted: at 1 µM.

The target of test [4] is T2, Serine/threonine-protein kinase Nek11 (Homo sapiens). The conditions noted are these: at 10 µM.
For test [5], the target named is T3, Serine/threonine-protein kinase Nek2 (Homo sapiens) (UniProt P51955).
T3 sequence (whole entry): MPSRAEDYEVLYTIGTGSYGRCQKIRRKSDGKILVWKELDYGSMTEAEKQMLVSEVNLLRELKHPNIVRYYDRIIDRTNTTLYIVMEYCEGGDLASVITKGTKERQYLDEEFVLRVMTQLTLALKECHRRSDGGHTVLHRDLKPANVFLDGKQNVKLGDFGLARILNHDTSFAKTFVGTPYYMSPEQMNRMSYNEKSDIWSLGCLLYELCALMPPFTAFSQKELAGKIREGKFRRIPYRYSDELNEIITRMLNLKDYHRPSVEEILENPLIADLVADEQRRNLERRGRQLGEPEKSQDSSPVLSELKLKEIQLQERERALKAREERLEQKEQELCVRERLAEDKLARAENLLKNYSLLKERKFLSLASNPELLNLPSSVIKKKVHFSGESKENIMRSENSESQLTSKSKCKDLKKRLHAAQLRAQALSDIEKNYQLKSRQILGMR
To be noted: at 1 µM.

Test [6] deals with T3, Serine/threonine-protein kinase Nek2 (Homo sapiens). To be noted: at 10 µM.
Test [7] concerns the target T4, Serine/threonine-protein kinase Nek3 (Homo sapiens) (UniProt P51956).
T4 sequence (whole entry): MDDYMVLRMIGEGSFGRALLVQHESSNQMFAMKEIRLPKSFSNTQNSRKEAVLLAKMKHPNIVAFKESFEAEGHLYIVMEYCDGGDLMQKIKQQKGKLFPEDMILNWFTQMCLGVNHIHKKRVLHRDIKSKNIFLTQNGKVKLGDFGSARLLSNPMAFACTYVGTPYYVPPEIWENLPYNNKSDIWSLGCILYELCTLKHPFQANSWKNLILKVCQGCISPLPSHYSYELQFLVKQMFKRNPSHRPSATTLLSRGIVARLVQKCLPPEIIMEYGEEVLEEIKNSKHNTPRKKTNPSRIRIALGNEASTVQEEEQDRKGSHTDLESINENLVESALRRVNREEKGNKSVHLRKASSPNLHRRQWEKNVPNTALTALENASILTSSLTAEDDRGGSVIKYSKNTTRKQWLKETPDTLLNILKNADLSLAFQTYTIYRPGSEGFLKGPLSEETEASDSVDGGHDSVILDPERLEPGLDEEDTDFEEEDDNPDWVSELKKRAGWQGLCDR
To be noted: at 1 µM.

Test [8] deals with T4, Serine/threonine-protein kinase Nek3 (Homo sapiens). To be noted: at 10 µM.
Test [9] deals with Serine/threonine-protein kinase tousled-like 2 (Homo sapiens) (UniProt Q86UE8). The conditions noted are these: at 1 µM.
Serine/threonine-protein kinase tousled-like 2 (Homo sapiens), sequence (Q86UE8 whole entry, looked up): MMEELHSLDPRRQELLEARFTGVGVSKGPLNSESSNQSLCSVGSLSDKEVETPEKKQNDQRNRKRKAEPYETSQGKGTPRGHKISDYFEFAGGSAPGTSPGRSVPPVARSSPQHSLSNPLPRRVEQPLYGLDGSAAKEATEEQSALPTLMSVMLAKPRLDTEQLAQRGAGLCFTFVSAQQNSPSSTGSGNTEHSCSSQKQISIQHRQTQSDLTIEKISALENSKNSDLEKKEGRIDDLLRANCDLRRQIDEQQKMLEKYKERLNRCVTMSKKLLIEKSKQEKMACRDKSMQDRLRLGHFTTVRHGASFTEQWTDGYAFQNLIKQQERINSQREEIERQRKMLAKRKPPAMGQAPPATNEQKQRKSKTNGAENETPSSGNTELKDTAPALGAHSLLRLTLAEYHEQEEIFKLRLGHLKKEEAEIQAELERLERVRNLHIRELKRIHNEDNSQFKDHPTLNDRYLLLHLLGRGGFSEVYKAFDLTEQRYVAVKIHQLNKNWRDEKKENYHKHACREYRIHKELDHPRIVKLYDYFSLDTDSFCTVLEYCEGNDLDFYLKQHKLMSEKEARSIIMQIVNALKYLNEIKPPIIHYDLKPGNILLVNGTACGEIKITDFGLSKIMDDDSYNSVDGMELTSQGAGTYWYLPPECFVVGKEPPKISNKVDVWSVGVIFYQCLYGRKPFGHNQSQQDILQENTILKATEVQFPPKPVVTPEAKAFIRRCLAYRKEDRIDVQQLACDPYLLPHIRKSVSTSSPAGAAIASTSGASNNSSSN
For test [10] the target is unchanged. To be noted: at 10 µM.
Test [11] deals with T5, Testis-specific serine/threonine-protein kinase 1 (Homo sapiens) (UniProt Q9BXA7).
T5 sequence (whole entry): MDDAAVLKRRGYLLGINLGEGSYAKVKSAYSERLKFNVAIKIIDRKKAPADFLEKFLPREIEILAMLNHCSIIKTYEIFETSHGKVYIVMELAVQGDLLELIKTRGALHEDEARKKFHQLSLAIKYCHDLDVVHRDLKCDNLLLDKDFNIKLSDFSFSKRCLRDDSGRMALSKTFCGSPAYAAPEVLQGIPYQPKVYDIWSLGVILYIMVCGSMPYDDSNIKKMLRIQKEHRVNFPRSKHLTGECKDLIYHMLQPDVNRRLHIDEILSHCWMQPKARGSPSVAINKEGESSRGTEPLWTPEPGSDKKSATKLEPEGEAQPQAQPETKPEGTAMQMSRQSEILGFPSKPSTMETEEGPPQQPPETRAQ
The conditions noted are these: at 1 µM.

For test [12], the target named is T5, Testis-specific serine/threonine-protein kinase 1 (Homo sapiens). To be noted: at 10 µM.
For test [13], the target named is T6, Testis-specific serine/threonine-protein kinase 2 (Homo sapiens) (UniProt Q96PF2).
T6 sequence (whole entry): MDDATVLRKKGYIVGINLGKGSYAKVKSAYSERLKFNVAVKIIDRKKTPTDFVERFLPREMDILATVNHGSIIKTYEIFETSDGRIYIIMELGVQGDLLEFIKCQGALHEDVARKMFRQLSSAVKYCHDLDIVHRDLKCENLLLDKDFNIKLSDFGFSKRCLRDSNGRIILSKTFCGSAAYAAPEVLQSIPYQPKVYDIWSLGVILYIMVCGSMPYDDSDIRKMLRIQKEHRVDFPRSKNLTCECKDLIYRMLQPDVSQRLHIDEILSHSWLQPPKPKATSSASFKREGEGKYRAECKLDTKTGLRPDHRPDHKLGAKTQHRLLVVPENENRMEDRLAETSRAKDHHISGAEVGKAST
The conditions noted are these: at 10 µM.

The target of test [14] is T7, Tyrosine-protein kinase Tec (Homo sapiens) (UniProt P42680).
T7 sequence (whole entry): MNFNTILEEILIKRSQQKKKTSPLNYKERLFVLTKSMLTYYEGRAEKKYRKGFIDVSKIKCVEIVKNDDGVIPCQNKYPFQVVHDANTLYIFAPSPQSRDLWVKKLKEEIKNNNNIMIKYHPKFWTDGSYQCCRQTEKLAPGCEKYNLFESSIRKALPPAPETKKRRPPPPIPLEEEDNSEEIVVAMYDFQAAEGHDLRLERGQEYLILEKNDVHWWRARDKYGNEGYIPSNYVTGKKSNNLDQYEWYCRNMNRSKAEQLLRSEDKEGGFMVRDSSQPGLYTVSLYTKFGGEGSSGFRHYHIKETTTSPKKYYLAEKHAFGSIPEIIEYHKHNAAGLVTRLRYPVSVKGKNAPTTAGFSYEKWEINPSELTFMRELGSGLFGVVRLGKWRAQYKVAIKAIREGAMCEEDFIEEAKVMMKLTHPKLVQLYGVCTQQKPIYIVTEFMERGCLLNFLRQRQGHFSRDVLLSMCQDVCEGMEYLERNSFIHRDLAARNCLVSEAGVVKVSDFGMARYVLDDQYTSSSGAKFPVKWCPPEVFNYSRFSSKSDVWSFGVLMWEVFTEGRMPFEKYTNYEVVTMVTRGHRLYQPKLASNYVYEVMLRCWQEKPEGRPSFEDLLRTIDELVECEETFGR
To be noted: at 1 µM.

Test [15] deals with T7, Tyrosine-protein kinase Tec (Homo sapiens). The conditions noted are these: at 10 µM.
For test [16], the target named is Angiopoietin-1 receptor (Homo sapiens) (UniProt Q02763). To be noted: at 1 µM.
Angiopoietin-1 receptor (Homo sapiens), sequence (Q02763 whole entry): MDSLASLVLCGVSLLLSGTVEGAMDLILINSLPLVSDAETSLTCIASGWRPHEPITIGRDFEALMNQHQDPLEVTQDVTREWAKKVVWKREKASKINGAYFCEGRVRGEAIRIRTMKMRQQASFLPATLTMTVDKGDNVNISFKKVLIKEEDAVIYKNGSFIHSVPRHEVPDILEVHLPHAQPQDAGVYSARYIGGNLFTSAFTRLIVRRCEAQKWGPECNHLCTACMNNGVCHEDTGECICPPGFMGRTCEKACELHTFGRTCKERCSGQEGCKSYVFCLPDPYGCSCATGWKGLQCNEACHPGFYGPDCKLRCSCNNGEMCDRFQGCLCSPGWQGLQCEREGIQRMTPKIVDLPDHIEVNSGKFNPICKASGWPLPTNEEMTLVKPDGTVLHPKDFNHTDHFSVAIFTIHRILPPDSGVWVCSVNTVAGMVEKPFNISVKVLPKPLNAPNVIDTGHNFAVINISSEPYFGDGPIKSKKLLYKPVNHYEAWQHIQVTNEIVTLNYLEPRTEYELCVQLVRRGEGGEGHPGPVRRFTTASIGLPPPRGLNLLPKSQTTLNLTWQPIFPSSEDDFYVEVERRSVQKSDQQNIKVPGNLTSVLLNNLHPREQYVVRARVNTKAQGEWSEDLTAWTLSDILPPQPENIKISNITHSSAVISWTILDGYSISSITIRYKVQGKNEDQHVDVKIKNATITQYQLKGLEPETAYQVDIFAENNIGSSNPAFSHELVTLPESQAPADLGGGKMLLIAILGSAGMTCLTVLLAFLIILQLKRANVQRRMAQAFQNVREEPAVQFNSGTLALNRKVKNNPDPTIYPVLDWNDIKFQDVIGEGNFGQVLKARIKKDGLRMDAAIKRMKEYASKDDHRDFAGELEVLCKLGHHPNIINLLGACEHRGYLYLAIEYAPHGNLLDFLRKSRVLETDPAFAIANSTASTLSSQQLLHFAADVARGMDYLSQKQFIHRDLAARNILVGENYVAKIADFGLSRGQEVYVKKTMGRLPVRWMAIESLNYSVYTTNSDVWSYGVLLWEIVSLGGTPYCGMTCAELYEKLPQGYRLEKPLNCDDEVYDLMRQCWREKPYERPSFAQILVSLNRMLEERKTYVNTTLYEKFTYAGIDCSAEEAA
The target is the same in test [17]. To be noted: at 10 µM.
Test [18] addresses High affinity nerve growth factor receptor (Homo sapiens) (UniProt P04629). To be noted: at 1 µM.
The target is the same in test [19]. The conditions noted are these: at 10 µM.
Test [20] has as its target BDNF/NT-3 growth factors receptor (Homo sapiens) (UniProt Q16620). The conditions noted are these: at 1 µM.

Molecules are shown by their SMILES.

BDNF/NT-3 growth factors receptor (Homo sapiens), sequence (Q16620 32-822 limits assumed): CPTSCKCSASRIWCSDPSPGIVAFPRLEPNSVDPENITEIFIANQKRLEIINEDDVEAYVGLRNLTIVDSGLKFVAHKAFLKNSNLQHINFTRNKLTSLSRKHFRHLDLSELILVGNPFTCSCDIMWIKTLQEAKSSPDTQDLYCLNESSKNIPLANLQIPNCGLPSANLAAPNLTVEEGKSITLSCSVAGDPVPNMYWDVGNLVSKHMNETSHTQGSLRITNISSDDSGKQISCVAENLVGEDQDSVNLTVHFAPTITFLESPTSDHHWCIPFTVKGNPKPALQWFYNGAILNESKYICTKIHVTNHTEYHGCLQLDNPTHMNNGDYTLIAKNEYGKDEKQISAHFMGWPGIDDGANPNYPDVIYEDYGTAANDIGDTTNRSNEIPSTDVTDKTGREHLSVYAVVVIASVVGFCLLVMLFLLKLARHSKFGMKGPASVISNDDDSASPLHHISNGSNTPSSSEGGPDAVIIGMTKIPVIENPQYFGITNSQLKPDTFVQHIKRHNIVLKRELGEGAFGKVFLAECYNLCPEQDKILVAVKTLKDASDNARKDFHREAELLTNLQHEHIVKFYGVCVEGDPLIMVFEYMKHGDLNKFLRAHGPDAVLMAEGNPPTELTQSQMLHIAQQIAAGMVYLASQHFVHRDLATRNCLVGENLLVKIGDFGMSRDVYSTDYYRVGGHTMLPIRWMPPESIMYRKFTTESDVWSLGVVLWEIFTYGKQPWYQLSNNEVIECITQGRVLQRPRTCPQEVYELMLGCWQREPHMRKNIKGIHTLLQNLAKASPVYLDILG
High affinity nerve growth factor receptor (Homo sapiens), sequence (P04629 33-796 limits assumed): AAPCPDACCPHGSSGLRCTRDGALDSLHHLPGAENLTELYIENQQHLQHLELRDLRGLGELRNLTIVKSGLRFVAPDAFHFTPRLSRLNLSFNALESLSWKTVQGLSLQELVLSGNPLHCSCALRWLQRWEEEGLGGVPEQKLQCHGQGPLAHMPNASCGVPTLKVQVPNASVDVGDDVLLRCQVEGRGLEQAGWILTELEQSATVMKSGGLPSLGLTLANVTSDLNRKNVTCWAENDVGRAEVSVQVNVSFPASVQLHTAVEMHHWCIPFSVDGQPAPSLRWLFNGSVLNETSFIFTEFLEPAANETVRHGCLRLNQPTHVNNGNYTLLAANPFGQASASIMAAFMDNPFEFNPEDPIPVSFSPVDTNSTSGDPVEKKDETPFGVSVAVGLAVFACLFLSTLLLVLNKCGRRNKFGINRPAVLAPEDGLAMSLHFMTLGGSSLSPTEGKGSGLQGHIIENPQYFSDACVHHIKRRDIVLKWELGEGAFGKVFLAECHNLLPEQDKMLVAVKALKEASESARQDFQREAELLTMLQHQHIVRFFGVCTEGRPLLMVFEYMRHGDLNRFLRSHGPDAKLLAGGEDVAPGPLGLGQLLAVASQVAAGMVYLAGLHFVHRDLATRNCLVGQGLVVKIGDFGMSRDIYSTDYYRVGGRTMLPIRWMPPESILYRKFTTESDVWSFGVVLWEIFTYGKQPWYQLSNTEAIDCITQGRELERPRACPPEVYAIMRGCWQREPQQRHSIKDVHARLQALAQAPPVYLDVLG

By residual activity is commonly meant the signal under treatment as a percentage of the control signal. For the molecule `O=[N+]([O-])c1ccc(-c2nc(-c3ccc(F)cc3)c(-c3ccncc3)[nH]2)cc1`, the residual activity in test [1] turned out to be 102%; in [2] it was 92%; in test [3], 57%; in [4], 75%; in test [5], 99%; in [6], 100%. For the same molecule, the residual activity in test [7] is 90%; in [8], 92%; in [9] it was 107%; in test [10], 101%; in test [11] it was 97%; in test [12], 85%. The residual activity in test [13] worked out at 94%; in [14], 98%; in test [15], 70%; in [16], 98%; in test [17] it was 86%; in [18], 96%. Also, the results for the residual activity in test [19] and in test [20] were 90% and 98%, respectively.
In the case of `CN(C)CCCn1cc(C2=C(c3c[nH]c4ccccc34)C(=O)NC2=O)c2ccccc21`, the residual activity in test [1] came out at 134%; in test [2], 74%; in test [3] it was 72%; in test [4] it was 59%; in [6], 105%; in [8], 90%. In addition, the residual activity came to 21% in test [9]; 2% in [10]; 86% in test [11]; 37% in [12]; 113% in test [14]; 65% in test [15]. In addition, the residual activity in [16] was 120%; in test [17], 60%; in [18], 48%; in test [19] it was 13%; in test [20], 36%.
In the case of `N#CCCc1ccc2c(c1)-c1[nH]c3ccc([N+](=O)[O-])cc3c1CC(=O)N2`, the residual activity in test [1] was 68%; in [2] it was 32%; in [4] it was 72%; in test [7] it was 79%; in test [8], 67%; in test [11] it was 39%. Besides, the residual activity is 21% in [12]; 29% in test [15]; 54% in test [18]; 23% in [19]; 71% in [20].
As for `c1ccc(-c2n[nH]c3c2oc2ccccc23)cc1`, the residual activity is 14% in [1]; 0% in [2]; 91% in [5]; 99% in test [6]; 98% in test [9]; 86% in test [10]. For the same molecule, the residual activity was determined as 82% in test [12]; 96% in [13]; 76% in test [15]; 83% in test [16]; 58% in test [17]; 32% in test [18]. Further, the results for the residual activity in test [19] and in test [20] were 2% and 45%, respectively.
For the molecule `COc1cc2ncnc(Nc3ccc(O)c(Br)c3)c2cc1OC`, the residual activity in [1] was determined as 77%; in test [2] it was 63%; in test [3], 50%; in [4] it was 64%; in test [5] it was 73%; in test [6], 83%. The residual activity in [7] came to 106%; in [8], 81%; in test [9], 86%; in [10], 76%; in test [11], 87%; in test [12] it was 62%. The residual activity came to 91% in test [13]; 76% in [14]; 34% in test [15]; 61% in test [16]; 53% in test [17]; 82% in test [18]. Besides, the residual activity is 44% in [19] and 110% in test [20].
In the case of `Cc1cccc(-c2[nH]c(C(C)(C)C)nc2-c2ccc3c(c2)OCO3)n1`, the residual activity was determined as 98% in test [1]; 87% in [2]; 80% in test [3]; 107% in [4]; 88% in test [5]; 95% in test [6]. The residual activity is 96% in [9]; 95% in test [10]; 101% in test [11]; 90% in [12]; 94% in test [13]; 97% in [14]. For the same molecule, the residual activity in test [15] was 91%; in [16] it was 101%; in test [17] it was 83%; in test [18] it was 92%; in test [19], 106%.

(Values after ChEMBL document CHEMBL2218924, “A broad activity screen in support of a chemogenomic map for kinase signalling research and drug discovery” (Biochem J, 2013).)
